Test results published in PubChem BioAssay (EPA / NIEHS).
The source made the active and inactive calls. The calls were made as follows: active = hit-call score of the fitted dose curve at least 0.9, where 1 is the maximum; inactive = score below 0.9.

Experiments:
Details in all cases: mRNA level, 48 h; actives raise or lower the signal
[1] = read-out: Peroxisomal acyl-coenzyme A oxidase 1 (ACOX1) gene, ACOX1 (gene 51); experiment: LTEA_HepaRG_ACOX1: Life Technologies and Expression Analysis (LTEA) Assay for Peroxisomal acyl-coenzyme A oxidase 1 (ACOX1) gene using HepaRG (AID 2283467)
Method in brief: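 Differentiated human HepaRG cells were exposed in duplicate for 48 h in serum-free induction medium to eight half-log concentrations up to 100 uM in 0.5% DMSO. ACOX1 mRNA was then quantified by TaqMan qRT-PCR, normalized to ACTB, GAPDH and POLR2A.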

[2] = read-out: Alkaline Phosphatase, Placental (ALPP) gene, ALPP (gene 250); experiment: LTEA_HepaRG_ALPP: Life Technologies and Expression Analysis (LTEA) Assay for Alkaline Phosphatase, Placental (ALPP) gene using HepaRG (AID 2283468)
Method in brief: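 HepaRG cells plated 48 h, then exposed in duplicate for 48 h in serum-free induction medium to 8-point half-log series from 100 uM in 0.5% DMSO. ALPP mRNA by TaqMan qRT-PCR, normalized to ACTB/GAPDH/POLR2A; bidirectional fit versus DMSO.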

[3] = read-out: Bcl-2 (BAD) gene, BAD (gene 572); experiment: LTEA_HepaRG_BAD: Life Technologies and Expression Analysis (LTEA) Assay for Bcl-2 (BAD) gene using HepaRG (AID 2283469)
Method in brief: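 Differentiated human HepaRG cells in serum-free induction medium were exposed in duplicate for 48 h to eight concentrations (top 100 uM, half-log steps, 0.5% DMSO). BAD mRNA was quantified by qRT-PCR normalised to ACTB, GAPDH and POLR2A, with bidirectional fitting versus DMSO.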

[4] = read-out: Bcl-2 (BAX) gene, BAX (gene 581); experiment: LTEA_HepaRG_BAX: Life Technologies and Expression Analysis (LTEA) Assay for Bcl-2 (BAX) gene using HepaRG (AID 2283470)
Method in brief: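 Differentiated HepaRG cells exposed 48 h in serum-free induction medium, eight half-log concentrations from 100 uM, in duplicate, 0.5% DMSO vehicle. BAX mRNA by TaqMan qRT-PCR, normalised to ACTB, GAPDH and POLR2A.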

[5] = read-out: adenosine kinase (ADK) gene, ADK (gene 132); experiment: LTEA_HepaRG_ADK: Life Technologies and Expression Analysis (LTEA) Assay for adenosine kinase (ADK) gene using HepaRG (AID 2283471)
Method in brief: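 Following 48 h exposure of HepaRG cells in 0.5% DMSO (top concentration 100 uM, duplicate wells), ADK mRNA induction or suppression was measured by qRT-PCR, normalised to ACTB/GAPDH/POLR2A, and fitted bidirectionally relative to vehicle.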

[6] = read-out: Alpha-fetoprotein (AFP) gene, AFP (gene 174); experiment: LTEA_HepaRG_AFP: Life Technologies and Expression Analysis (LTEA) Assay for Alpha-fetoprotein (AFP) gene using HepaRG (AID 2283472)
Method in brief: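 Differentiated human HepaRG cells exposed 48 h in serum-free induction medium, 8-point half-log series from 100 uM in 0.5% DMSO, duplicate. AFP mRNA by qRT-PCR, normalized to ACTB, GAPDH, POLR2A; bidirectional fit vs DMSO.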

BCL2L11 (gene 10018) = experiment: LTEA_HepaRG_BCL2L11: Life Technologies and Expression Analysis (LTEA) Assay for Bcl-2 (BCL2L11) gene using HepaRG (AID 2283473)
Method in brief: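 Differentiated human HepaRG cells were exposed 48 h in serum-free induction medium to eight half-log concentrations up to 100 uM in 0.5% DMSO, in duplicate. BCL2L11 mRNA was quantified by TaqMan qRT-PCR, normalized to ACTB, GAPDH and POLR2A; induction or repression fitted versus DMSO.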

[7] = read-out: Apolipoprotein A-V (APOA5) gene, APOA5 (gene 116519); experiment: LTEA_HepaRG_APOA5: Life Technologies and Expression Analysis (LTEA) Assay for Apolipoprotein A-V (APOA5) gene using HepaRG (AID 2283474)
Method in brief: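 Differentiated HepaRG cells in serum-free induction medium, exposed 48 h in duplicate to eight half-log concentrations topping at 100 uM (0.5% DMSO). APOA5 mRNA by Fluidigm TaqMan qRT-PCR, normalized to ACTB, GAPDH and POLR2A; bidirectional fit versus DMSO.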

[8] = read-out: Apoptosis regulator Bcl-2 (Homo sapiens) (UniProt P10415); experiment: LTEA_HepaRG_BCL2: Life Technologies and Expression Analysis (LTEA) Assay for Bcl-2 gene using HepaRG (AID 2283475)
Method in brief: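 Differentiated human HepaRG cells in serum-free induction medium exposed 48 h, in duplicate, to 8-point half-log series from 100 uM in 0.5% DMSO. BCL2 mRNA by qRT-PCR (TaqMan/Fluidigm), normalized to ACTB, GAPDH, POLR2A; bidirectional fit against DMSO.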

[9] = read-out: Bcl-2 (BID) gene, BID (gene 637); experiment: LTEA_HepaRG_BID: Life Technologies and Expression Analysis (LTEA) Assay for Bcl-2 (BID) gene using HepaRG (AID 2283476)
Method in brief: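 Gene expression by qRT-PCR in HepaRG cells after 48 h exposure, duplicate wells, eight half-log concentrations topping at 100 uM in 0.5% DMSO. Normalized to ACTB, GAPDH, POLR2A; bidirectional fitting relative to DMSO.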

Caspase-3 (Homo sapiens) = Caspase-3 (Homo sapiens) (UniProt P42574); experiment: LTEA_HepaRG_CASP3: Life Technologies and Expression Analysis (LTEA) Assay for cysteine-aspartic acid protease (CASP3) using HepaRG (AID 2283477)
Sequence of Caspase-3 (Homo sapiens) (P42574 whole entry, looked up): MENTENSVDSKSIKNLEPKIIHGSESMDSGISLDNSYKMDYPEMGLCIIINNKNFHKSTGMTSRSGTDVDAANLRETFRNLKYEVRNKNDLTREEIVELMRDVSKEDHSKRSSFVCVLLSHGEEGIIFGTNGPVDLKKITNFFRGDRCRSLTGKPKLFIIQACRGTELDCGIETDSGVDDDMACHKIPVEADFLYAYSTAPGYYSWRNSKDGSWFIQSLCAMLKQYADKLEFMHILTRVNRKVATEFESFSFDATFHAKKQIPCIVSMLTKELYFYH
Method in brief: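 Differentiated HepaRG cells, plated 48 h, were treated in duplicate in serum-free induction medium for 48 h with eight half-log concentrations up to 100 uM in 0.5% DMSO. CASP3 mRNA measured by qRT-PCR, normalized to ACTB, GAPDH, POLR2A.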

[10] = read-out: Cytochrome P450 (CYP24A1), CYP24A1 (gene 1591); experiment: LTEA_HepaRG_CYP24A1: Life Technologies and Expression Analysis (LTEA) Assay for Cytochrome P450 (CYP24A1) using HepaRG (AID 2283478)
Method in brief: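 HepaRG cells plated 48 h, then exposed in duplicate in serum-free induction medium for 48 h to 8-point half-log series from 100 uM in 0.5% DMSO. CYP24A1 mRNA by Fluidigm qRT-PCR, normalized to ACTB, GAPDH, POLR2A; bidirectional fit versus DMSO.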

[11] = read-out: Cytochrome P450 (CYP1A2), CYP1A2 (gene 1544); experiment: LTEA_HepaRG_CYP1A2: Life Technologies and Expression Analysis (LTEA) Assay for Cytochrome P450 (CYP1A2) using HepaRG (AID 2283479)
Method in brief: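 Differentiated human HepaRG cells in serum-free induction medium exposed 48 hours in duplicate to 8 half-log concentrations from 100 uM, 0.5% DMSO. CYP1A2 mRNA quantified by qRT-PCR, normalized to ACTB, GAPDH and POLR2A; bidirectional fitting versus DMSO.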

[12] = read-out: cysteine-aspartic acid protease (CASP8), CASP8 (gene 841); experiment: LTEA_HepaRG_CASP8: Life Technologies and Expression Analysis (LTEA) Assay for cysteine-aspartic acid protease (CASP8) using HepaRG (AID 2283480)
Method in brief: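 Differentiated human HepaRG cells, plated 48 h then switched to serum-free induction medium, were exposed in duplicate for 48 h to 8 half-log concentrations up to 100 uM in 0.5% DMSO. CASP8 mRNA was quantified by qRT-PCR, normalized to ACTB/GAPDH/POLR2A.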

[13] = read-out: Cytochrome P450 (CYP2B6), CYP2B6 (gene 1555); experiment: LTEA_HepaRG_CYP2B6: Life Technologies and Expression Analysis (LTEA) Assay for Cytochrome P450 (CYP2B6) using HepaRG (AID 2283481)
Method in brief: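 Differentiated human HepaRG cells in serum-free induction medium, dosed in duplicate for 48 h over 8 half-log concentrations topping at 100 uM (0.5% DMSO). CYP2B6 mRNA measured by TaqMan qRT-PCR, normalized to ACTB, GAPDH, POLR2A; bidirectional fit versus DMSO.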

CYP2C8 (gene 1558) = experiment: LTEA_HepaRG_CYP2C8: Life Technologies and Expression Analysis (LTEA) Assay for CYP2C8 using HepaRG (AID 2283483)
Method in brief: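 Differentiated human HepaRG cells were exposed for 48 h in serum-free induction medium to eight half-log concentrations up to 100 uM in 0.5% DMSO, in duplicate. CYP2C8 mRNA was measured by TaqMan qRT-PCR, normalized to ACTB, GAPDH and POLR2A, and fitted bidirectionally against DMSO.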

CYP2C9 (gene 1559) = experiment: LTEA_HepaRG_CYP2C9: Life Technologies and Expression Analysis (LTEA) Assay for CYP2C9 using HepaRG (AID 2283484)
Method in brief: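 Differentiated human HepaRG cells were exposed 48 h in serum-free induction medium to eight half-log concentrations up to 100 uM in 0.5% DMSO. CYP2C9 mRNA was measured by qRT-PCR, normalized to ACTB, GAPDH and POLR2A, and fitted bidirectionally against DMSO.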

CYP4A11 (gene 1579) = experiment: LTEA_HepaRG_CYP4A11: Life Technologies and Expression Analysis (LTEA) Assay for CYP4A11 using HepaRG (AID 2283486)
Method in brief: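 Differentiated HepaRG cells, 48 h after plating, exposed in duplicate for 48 h to 8 half-log concentrations up to 100 uM in 0.5% DMSO in serum-free induction medium. CYP4A11 mRNA measured by TaqMan qRT-PCR, normalized to ACTB, GAPDH and POLR2A.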

CYP2E1 (gene 1571) = experiment: LTEA_HepaRG_CYP2E1: Life Technologies and Expression Analysis (LTEA) Assay for CYP2E1 using HepaRG (AID 2283485)
Method in brief: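 HepaRG cells, plated 48 h, then exposed 48 h in serum-free induction medium to eight half-log concentrations from 100 uM in 0.5% DMSO, duplicate. CYP2E1 mRNA by qRT-PCR, normalized to ACTB/GAPDH/POLR2A; bidirectional fit versus DMSO.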

Sequence of Apoptosis regulator Bcl-2 (Homo sapiens) (P10415 whole entry, looked up): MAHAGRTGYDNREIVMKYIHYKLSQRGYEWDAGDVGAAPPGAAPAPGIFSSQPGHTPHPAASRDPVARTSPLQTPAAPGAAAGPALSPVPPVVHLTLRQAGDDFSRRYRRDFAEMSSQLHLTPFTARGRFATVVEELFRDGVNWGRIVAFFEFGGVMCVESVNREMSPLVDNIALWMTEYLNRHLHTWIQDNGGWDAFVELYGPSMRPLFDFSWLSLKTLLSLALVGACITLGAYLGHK

With CO/C=C(/C(=O)OC)c1ccccc1COc1cccc(C(F)(F)F)n1 the AC50 [1] was 5.3 µM (active), the AC50 [2] was 5.39 µM (active) and the outcome [3] was “inactive”. The AC50 [4] was 9.44 µM (active), the outcome [5] was “inactive” and the AC50 [6] was 4.93 µM (active). The AC50 (BCL2L11 (gene 10018)) was 6.53 µM (active), the AC50 [7] was 9.59 µM (active) and the AC50 [8] was 9.33 µM (active). The outcome [9] was “inactive”, the outcome (Caspase-3 (Homo sapiens)) was “inactive” and the outcome [10] was “inactive”. For the same compound, the AC50 [11] was 7.53 µM (active), the outcome [12] was “inactive” and the AC50 [13] was 7.13 µM (active). The AC50 (CYP2C8 (gene 1558)) was 8.74 µM (active), the AC50 (CYP2C9 (gene 1559)) was 8.81 µM (active) and the AC50 (CYP4A11 (gene 1579)) was 3.9 µM (active).
In the case of NS(=O)(=O)C(F)(F)C(F)(F)C(F)(F)C(F)(F)C(F)(F)C(F)(F)C(F)(F)C(F)(F)F, the AC50 [1] is reported as 14.9 µM (active), the outcome [2] is reported as “inactive” and the AC50 [3] is reported as 17.6 µM (active). The outcome [4] was “inactive”, the AC50 [5] was 4.81 µM (active) and the AC50 [6] was 11.4 µM (active). The AC50 (BCL2L11 (gene 10018)) was 4.05 µM (active), the AC50 [8] was 2.79 µM (active) and the outcome [9] was “inactive”. The AC50 (Caspase-3 (Homo sapiens)) was 3.73 µM (active), the outcome [10] was “inactive” and the AC50 [11] was 5 µM (active). The AC50 [12] was 12.9 µM (active), the AC50 [13] was 9.56 µM (active) and the AC50 (CYP2C8 (gene 1558)) was 11.1 µM (active). The AC50 (CYP2C9 (gene 1559)) was 12.7 µM (active), the AC50 (CYP2E1 (gene 1571)) was 6.73 µM (active) and the AC50 (CYP4A11 (gene 1579)) was 12.6 µM (active).
For Cc1cc(O)ccc1Cl, the outcome [1] was “inactive”, the outcome [2] was “inactive” and the outcome [3] was “inactive”. For the same compound, the outcome [4] was “inactive”, the outcome [5] was “inactive” and the outcome [6] was “inactive”. The outcome (BCL2L11 (gene 10018)) was “inactive”, the outcome [8] was “inactive” and the outcome [9] was “inactive”. The outcome (Caspase-3 (Homo sapiens)) was “inactive”, the outcome [10] was “inactive” and the outcome [11] was “inactive”. The outcome [12] was “inactive”, the outcome [13] was “inactive” and the outcome (CYP2C8 (gene 1558)) was “inactive”. For the same compound, the outcome (CYP2C9 (gene 1559)) was “inactive”, the outcome (CYP2E1 (gene 1571)) was “inactive” and the outcome (CYP4A11 (gene 1579)) was “inactive”.
